# Source: PubChem BioAssay (Tox21)
# Inconclusive results are not listed. Unmarked numbers belong to inactive results. Calls of active or inactive are those of the source. Calls follow the shape of the dose curve; as a rule, active = well fitted activation curve with a large enough effect in the repeat runs; inconclusive = weak or mixed curves; inactive = flat fitted curve, though single readings scatter. Positions of bridges follow the written chain, without caps; N, C: chain ends. Non-standard residues stand in square brackets, D forms with d. Residues, ends and D or L forms follow the SMILES beside them. *: point of attachment. X1 = CC[C@@H](C)[C@@H](N)C1=N[C@H](C(=O)*)CS1; d(aIle) = CC[C@H](C)[C@@H](N)C(=O)O; dOrn = NCCC[C@@H](N)C(=O)O
# Target: Nuclear receptor subfamily 1 group I member 2 (Homo sapiens) (UniProt O75469)
# Experiment: Human pregnane X receptor (PXR) activation by small molecules, qHTS assay (AID 1346985); also: nearly all actives have a fitted effect of over 40% in size
# Conditions: DPX-2 HepG2 CYP3A4-luciferase, 24 h; series mostly up to 38.3 µM; activation: at the top concentration
# Summary of the method: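 DPX-2 cells (HepG2 co-transfected with a PXR response element and a CYP3A4-promoter luciferase construct) were seeded at 2,000 per well, rested 5 hr at 37C, then exposed to DMSO-dissolved compounds for 24 hr. Activation was read as luciferase luminescence.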
# % is scaled to controls: 0 for no effect and ±100 for the full control effect; potency is read from the fitted curve at half-maximal effect.
SMILES,activation,Potency
O=C1c2ccccc2CN2C(=O)c3ccccc3CN12,2.94%,–
CC[C@@H](C)[C@H](N)C(=O)O,-6.02%,–
Cc1cc(CC(C)CC(C)(C)C)n(O)c(=O)c1 (stereo not given) (tested in a mixture with another compound),–,25.1 µM (active)
NCCO/C=C/[C@H](N)C(=O)O,-6.93%,–
Cc1cc(=O)c(C(=O)N[C@@H](C(=O)N[C@@H]2C(=O)N3C(C(=O)O)=C(CSc4nnnn4C)CS[C@H]23)c2ccc(O)cc2)c[nH]1,-5.24%,–
CC(=O)Oc1cc(C(F)(F)F)ccc1C(=O)O,-7.82% [at 17.1 µM],–
C=C1[C@@H]2CC[C@@H](C2)C1(C)C,-9.1%,–
CCCOC(=O)c1ccccc1O,-1.14%,–
Cc1cc(C(=O)NCCc2ccc(S(=O)(=O)NC(=O)NN3CCCCCC3)cc2)no1,8.58%,–
CC[C@@H](C)[C@@H](N)C1=N[C@H](C(=O)N[C@@H](CC(C)C)C(=O)N[C@@H](CCC(=O)O)C(=O)N[C@@H](C(=O)N[C@@H]2CCCCNC(=O)[C@@H](CC(N)=O)NC(=O)[C@@H](CC(=O)O)NC(=O)[C@@H](Cc3cnc[nH]3)NC(=O)[C@@H](Cc3ccccc3)NC(=O)[C@@H]([C@H](C)CC)NC(=O)[C@@H](CCCN)NC2=O)[C@@H](C)CC)CS1 (X1-LE[d(aIle)][dK][dOrn][dI][dF][dH][dD][dN]; lactam 4-C),-4.51% [at 17.1 µM],–
NCC(O)CC(=O)O (stereo not given),10.3%,–
CC[N+](CC)(CC)CCC(O)(c1ccccc1)C1CCCCC1 (stereo not given),-2.44% [at 17.1 µM],–
CC/C=C\C/C=C\C/C=C\C/C=C\C/C=C\C/C=C\CCC(=O)O,-2.6%,–
CN1C(C(=O)Nc2ccccn2)C(=O)c2sc(Cl)cc2S1(=O)=O (stereo not given),27.2%,–
OCC1(CO)COC(C(Cl)(Cl)Cl)OC1,-3.16%,–
O=C(O)[C@@H]1C[C@H](CP(=O)(O)O)CCN1,-6%,–
O=C(O)COc1ccccc1/C=N/NC(=O)c1ccncc1,-1.76%,–
CN(C)CCC(O)(c1ccccc1)c1ccccc1Cl (stereo not given),–,15.8 µM (active)
O=C(O)/C=C/C(O)c1ccc(Cl)cc1 (stereo not given),13.2%,–
O=P(O)(O)C(O)(Cn1ccnc1)P(=O)(O)O,-0.208%,–

SMILES,activation,Potency
Cc1c(N)nc([C@H](CC(N)=O)NC[C@H](N)C(N)=O)nc1C(=O)N[C@H](C(=O)N[C@H](C)[C@@H](O)[C@H](C)C(=O)N[C@H](C(=O)NCCc1nc(-c2nc(C(=O)NCCCCN=C(N)N)cs2)cs1)[C@@H](C)O)[C@@H](O[C@@H]1O[C@@H](CO)[C@@H](O)[C@H](O)[C@@H]1O[C@H]1O[C@H](CO)[C@@H](O)[C@H](OC(N)=O)[C@@H]1O)c1cnc[nH]1,0.24%,–
CC(C)=CCC/C(C)=C/CC/C(C)=C/CC/C=C(\C)CC/C=C(\C)CCC=C(C)C,-3.17%,–
CCOc1cc(CC(=O)N[C@@H](CC(C)C)c2ccccc2N2CCCCC2)ccc1C(=O)O,11.7% [at 17.1 µM],–
CCC(O)c1ccccc1 (stereo not given),-2.71%,–
c1ccc(-n2cnnn2)cc1,-4.91%,–
CCCC(CCC)C(=O)OC1C[C@H]2CC[C@@H](C1)[N+]2(C)C (stereo not given in full),7.25%,–
Cc1c(O)c(=O)ccn1C,-6.8%,–
Nc1nc(/C(=C/CC(=O)O)C(=O)N[C@@H]2C(=O)N3C(C(=O)O)=CCS[C@H]23)cs1,-2.91%,–
C[C@]12O[C@H](C[C@]1(O)CO)n1c3ccccc3c3c4c(c5c6ccccc6n2c5c31)CNC4=O,-11.4%,–
CO[C@H]1C[C@@H]2CC[C@@H](C)[C@@](O)(O2)C(=O)C(=O)N2CCCC[C@H]2C(=O)O[C@H]([C@H](C)C[C@@H]2CC[C@@H](O)[C@H](OC)C2)CC(=O)[C@H](C)C=C(C)[C@@H](O)[C@@H](OC)C(=O)[C@H](C)C[C@H](C)/C=C/C=CC=C1C,–,inactive
CO[C@H](C(=O)[C@@H](O)[C@@H](C)O)C1Cc2cc3cc(O[C@H]4C[C@@H](O[C@H]5C[C@@H](O)[C@H](O)[C@@H](C)O5)[C@@H](O)[C@@H](C)O4)c(C)c(O)c3c(O)c2C(=O)[C@H]1O[C@H]1C[C@@H](O[C@H]2C[C@@H](O[C@H]3C[C@](C)(O)[C@H](O)[C@@H](C)O3)[C@H](O)[C@@H](C)O2)[C@H](O)[C@@H](C)O1 (stereo not given in full),-7.03%,–
CC(C)[C@H](NC(=O)[C@H](CC(=O)O)NC(=O)[C@H](CCCCN)NC(=O)[C@@H](N)CCCN=C(N)N)C(=O)N[C@@H](Cc1ccc(O)cc1)C(=O)O (H-RKDVY-OH),-6%,–
CC(C)NCC1CCc2cc(CO)c([N+](=O)[O-])cc2N1 (stereo not given),1.3% [at 17.1 µM],–
O=C1CC[C@@H](C(=O)N[C@H]2C[C@@H]2c2ccccc2)N1,2.12%,–
O=C(CCCN1CCN2CCCC2C1)c1ccc(F)cc1 (stereo not given),19.6%,–
CCc1ncnc2cc(OC)c(OC)cc12,5.37%,–
CC(C)(Oc1ccc(C2CCCc3ccccc32)cc1)C(=O)O (stereo not given),24.9%,–
CN[C@H](CC(C)C)C(=O)N[C@H]1C(=O)N[C@@H](CC(N)=O)C(=O)N[C@H]2C(=O)N[C@H]3C(=O)N[C@H](C(=O)N[C@@H](C(=O)O)c4cc(O)cc(O)c4-c4cc3ccc4O)[C@H](O)c3ccc(c(Cl)c3)Oc3cc2cc(c3O[C@@H]2O[C@H](CO)[C@@H](O)[C@H](O)[C@H]2O[C@H]2C[C@](C)(N)C(O)[C@H](C)O2)Oc2ccc(cc2Cl)[C@H]1O (stereo not given in full),-2.65%,–
O=C(O)c1ccc(NC2OC[C@@H](O)[C@H](O)[C@H]2O)cc1 (stereo not given in full),-2.09%,–
C=CC1=C(C(=O)O)N2C(=O)[C@@H](NC(=O)/C(=N/OCC(=O)O)c3csc(N)n3)[C@H]2SC1 (stereo in doubt),-10.1% [at 17.1 µM],–
